Experimental findings from PubChem BioAssay AID489008 (National Center for Advancing Translational Sciences (NCATS), 2010) are described below.

Molecules are shown by their SMILES. Inconclusive results are not listed. Active and inactive are the calls of the source. Calls come from the whole dose curve; as a rule, active = well fitted inhibition curve with a large enough effect; inconclusive = small, poorly fitted or top-dose-only effect; inactive = flat fitted curve, though single readings scatter.

In this test the target is Ferritin light chain (Equus caballus) (UniProt P02791). Put plainly: Confirmation Assay for Identification of Novel General Anesthetics. Note: nearly all actives have a fitted effect of over 40% in size. The note with it: apoferritin 1-aminoanthracene fluorescence displacement. A digest of the protocol:
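Horse apoferritin (10 uM) pre-loaded with 1-AMA (50% saturated, PBS) exposed to compounds 10 min at room temperature; loss of 1-AMA fluorescence (380/535 nm) scaled between free and bound ligand, curves fitted with Hill equation.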
Potency is the fitted concentration of half-maximal effect.

Sequence of Ferritin light chain (Equus caballus) (P02791 2-175 limits assumed): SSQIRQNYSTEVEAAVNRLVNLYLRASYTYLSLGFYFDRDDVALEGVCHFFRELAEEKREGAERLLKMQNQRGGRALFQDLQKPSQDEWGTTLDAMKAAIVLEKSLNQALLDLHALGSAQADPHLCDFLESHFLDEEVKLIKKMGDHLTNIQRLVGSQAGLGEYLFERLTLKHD

In the case of `O=C(CSCc1ccccc1)Nc1cc([N+](=O)[O-])ccc1F`, the Potency is 31.6 µM (active).

For `Oc1ccc(C2C[C@H]3CC[C@@H]2C3)cc1O` (some centres undefined), the Potency is 7.08 µM (active).

For `O=C1C2CC=CCC2C(=O)N1Cc1ccccc1Cl` (centres undefined), the Potency was 7.94 µM (active).

`O=C(CN1N=C(c2ccccc2)CCC1=O)NCc1cccs1`: the Potency was 17.8 µM (active).

Turning to `Cc1ccc(OCc2cc(C(=O)N3CCCCCCC3)no2)cc1C`, the Potency was 22.4 µM (active).

Regarding `Cc1cccc(S(=O)(=O)NCCc2ccccc2)c1`, the Potency is 14.1 µM (active).

Turning to `O=C(Nc1cccc(Cl)c1)OCc1cncs1`, the Potency is 15.8 µM (active).

Consider `O=C(CCNc1cccc(Cl)c1)c1ccco1`, for which the Potency was 31.6 µM (active).

Turning to `N/C(Cc1ccc(Cl)cc1)=N\OC(=O)c1cccc2ccccc12`, the Potency is 8.91 µM (active).

For `Cn1cc(Br)c(C(=O)NC2C3CC4CC(C3)CC2C4)n1` (centres undefined), the Potency was 10 µM (active).

Take `Cc1ccc(CNC(=O)CN2N=C(c3ccccc3)CCC2=O)cc1`: the Potency is 5.19 µM (active).

For the compound `COc1ccc(Cc2nnc(NC(=O)c3ccccc3F)s2)cc1`, the Potency is 25.1 µM (active).

For the compound `O=C(Nc1cccc(F)c1)N1CCCCCC1`, the Potency was 12.6 µM (active).

For `Cc1ccc(O)c(Sc2cc(C)ccc2O)c1`, the Potency was 7.94 µM (active).

Consider `Clc1ccc(Nc2nc(C3CC3)cs2)cc1`, for which the Potency is 39.8 µM (active).

Regarding `O=C(CSc1ccccn1)C12CC3CC(CC(C3)C1)C2`, the Potency was 6.31 µM (active).

Consider `O=C(CCC1CCCCC1)Nc1nncs1`, for which the Potency was 15.8 µM (active).

Consider `O=C(Cc1ccccc1)N1CCc2ccccc21`, for which the Potency is 14.1 µM (active).

For the compound `O=C(CCl)Nc1ccc(N2CCCCCC2)cc1`, the Potency was 15.8 µM (active).
